# Numbering of substitutions follows the chain as printed.
# How the values were obtained:
# Experiment in all cases: PBM; 200 nM protein, PBS
# Details in all cases: dsDNA, one strand shown
# [1] = target: HOXA7 (Homo sapiens, UniProt P31268 116-202)
# [2] = target: HOXD13 (Homo sapiens, UniProt P35453 263-343, T313R)
# [3] = target: HOXD13 (Homo sapiens, UniProt P35453 263-343)
# [4] = target: HOXA7 (Homo sapiens, UniProt P31268 116-202, W177C)
# [5] = target: PITX2 (Homo sapiens, UniProt Q99697 72-157)
# [6] = target: HOXB6 (Homo sapiens, UniProt P17509 132-218, K202E)
# Chain of HOXB6 (Homo sapiens, UniProt P17509 132-218, K202E) (P17509 132-218 K202E): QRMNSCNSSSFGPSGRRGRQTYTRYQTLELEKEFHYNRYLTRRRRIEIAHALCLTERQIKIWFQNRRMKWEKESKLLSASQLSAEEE
# [7] = target: VAX1 (Homo sapiens, UniProt Q5SQQ9 86-172)
# Chain of VAX1 (Homo sapiens, UniProt Q5SQQ9 86-172) (Q5SQQ9 86-172): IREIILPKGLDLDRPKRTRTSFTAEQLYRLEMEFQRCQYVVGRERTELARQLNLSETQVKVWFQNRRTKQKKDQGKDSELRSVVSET
# [8] = target: MSX2 (Homo sapiens, UniProt P35548 130-214, F161Y)
# Chain of MSX2 (P35548 130-214 F161Y): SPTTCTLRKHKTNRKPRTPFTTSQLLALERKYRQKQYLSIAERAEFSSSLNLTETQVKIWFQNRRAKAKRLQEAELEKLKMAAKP
# [9] = target: VAX1 (Homo sapiens, UniProt Q5SQQ9 86-172, T142I)
# Chain of VAX1 (Homo sapiens, UniProt Q5SQQ9 86-172, T142I) (Q5SQQ9 86-172 T142I): as the sequence (Q5SQQ9 86-172) above, with T57I counted along it
# [10] = target: VAX1 (Homo sapiens, UniProt Q5SQQ9 86-172, K157R)
# Chain of VAX1 (Homo sapiens, UniProt Q5SQQ9 86-172, K157R) (Q5SQQ9 86-172 K157R): as the sequence (Q5SQQ9 86-172) above, with K72R counted along it
# [11] = target: HOXB6 (Homo sapiens, UniProt P17509 132-218)
# Chain of HOXB6 (Homo sapiens, UniProt P17509 132-218) (P17509 132-218): as the sequence (P17509 132-218 K202E) above, with E71K counted along it
# [12] = target: HOXC10 (Homo sapiens, UniProt Q9NYD6 254-340, K271E)
# Chain of HOXC10 (Q9NYD6 254-340 K271E): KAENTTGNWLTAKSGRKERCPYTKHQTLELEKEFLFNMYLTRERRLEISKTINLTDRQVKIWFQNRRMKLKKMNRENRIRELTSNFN
# [13] = target: HOXD13 (Homo sapiens, UniProt P35453 263-343, T313A)
# Chain of HOXD13 (Homo sapiens, UniProt P35453 263-343, T313A) (P35453 263-343 T313A): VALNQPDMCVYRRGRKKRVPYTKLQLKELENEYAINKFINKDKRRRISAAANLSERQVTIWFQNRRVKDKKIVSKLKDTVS
# [14] = target: ALX1 (Homo sapiens, UniProt Q15699 118-204, L144V)
# Chain of ALX1 (Homo sapiens, UniProt Q15699 118-204, L144V) (Q15699 118-204 L144V): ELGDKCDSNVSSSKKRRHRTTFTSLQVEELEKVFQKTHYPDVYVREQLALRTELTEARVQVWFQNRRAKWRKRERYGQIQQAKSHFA
# [15] = target: ALX1 (Homo sapiens, UniProt Q15699 118-204, L144R)
# Chain of ALX1 (Homo sapiens, UniProt Q15699 118-204, L144R) (Q15699 118-204 L144R): as the sequence (Q15699 118-204 L144V) above, with V27R counted along it
# [16] = target: ALX1 (Homo sapiens, UniProt Q15699 118-204)
# Chain of ALX1 (Homo sapiens, UniProt Q15699 118-204) (Q15699 118-204): as the sequence (Q15699 118-204 L144V) above, with V27L counted along it
# [17] = target: T1, PAX4 (Homo sapiens, UniProt O43316 9-242, R200K)
# T1 sequence: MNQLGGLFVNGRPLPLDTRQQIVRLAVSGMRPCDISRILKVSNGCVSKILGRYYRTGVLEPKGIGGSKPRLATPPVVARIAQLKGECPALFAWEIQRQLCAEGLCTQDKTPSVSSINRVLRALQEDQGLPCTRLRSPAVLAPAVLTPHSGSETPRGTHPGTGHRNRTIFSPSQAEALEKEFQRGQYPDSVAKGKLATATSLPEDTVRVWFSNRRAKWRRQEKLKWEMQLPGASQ
# [18] = target: T2, PAX4 (Homo sapiens, UniProt O43316 9-242)
# T2 sequence: T1 sequence with K192R
# [19] = target: T3, PAX4 (Homo sapiens, UniProt O43316 9-242, R200Q)
# T3 sequence: T1 sequence with K192Q
# [20] = target: T4, PAX4 (Homo sapiens, UniProt O43316 9-242, F177V)
# T4 sequence: T1 sequence with F169V, K192R
# [21] = target: T5, PAX4 (Homo sapiens, UniProt O43316 9-242, F177Y)
# T5 sequence: T1 sequence with F169Y, K192R
# [22] = target: T6, PAX4 (Homo sapiens, UniProt O43316 9-242, R227W)
# T6 sequence: T1 sequence with K192R, R219W
# Chain of HOXD13 (Homo sapiens, UniProt P35453 263-343) (P35453 263-343): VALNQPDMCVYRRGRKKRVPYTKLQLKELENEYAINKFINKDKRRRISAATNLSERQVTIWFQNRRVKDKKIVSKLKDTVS
# Chain of HOXD13 (Homo sapiens, UniProt P35453 263-343, T313R) (P35453 263-343 T313R): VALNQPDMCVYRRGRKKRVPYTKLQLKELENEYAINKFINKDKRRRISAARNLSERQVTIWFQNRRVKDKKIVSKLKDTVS
# Chain of HOXA7 (Homo sapiens, UniProt P31268 116-202) (P31268 116-202): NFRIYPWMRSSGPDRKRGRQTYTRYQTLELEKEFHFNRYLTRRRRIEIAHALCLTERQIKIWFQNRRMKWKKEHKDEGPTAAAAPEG
# Chain of HOXA7 (Homo sapiens, UniProt P31268 116-202, W177C) (P31268 116-202 W177C): as the sequence (P31268 116-202) above, with W62C counted along it
sequence,measurement,setting,value
ATTACCAC,binding signal,[1],"10.4 upbm affinity estimate (log intensity, higher = more binding, comparable within an allelic series)"
same,binding signal,[2],"10.1 upbm affinity estimate (log intensity, higher = more binding, comparable within an allelic series)"
same,binding signal,[3],"10.7 upbm affinity estimate (log intensity, higher = more binding, comparable within an allelic series)"
same,binding signal,[4],"8.73 upbm affinity estimate (log intensity, higher = more binding, comparable within an allelic series)"
AGGGCATG,binding signal,[1],"8.51 upbm affinity estimate (log intensity, higher = more binding, comparable within an allelic series)"
same,binding signal,[5],"7.96 upbm affinity estimate (log intensity, higher = more binding, comparable within an allelic series)"
same,binding signal,[4],"8.49 upbm affinity estimate (log intensity, higher = more binding, comparable within an allelic series)"
CGCAGGTC,binding signal,[1],"8.46 upbm affinity estimate (log intensity, higher = more binding, comparable within an allelic series)"
same,binding signal,[4],"8.44 upbm affinity estimate (log intensity, higher = more binding, comparable within an allelic series)"
AATTACCC,binding signal,[1],"11.4 upbm affinity estimate (log intensity, higher = more binding, comparable within an allelic series)"
same,binding signal,[6],"9.85 upbm affinity estimate (log intensity, higher = more binding, comparable within an allelic series)"
same,binding signal,[7],"12.7 upbm affinity estimate (log intensity, higher = more binding, comparable within an allelic series)"
same,binding signal,[8],"13 upbm affinity estimate (log intensity, higher = more binding, comparable within an allelic series)"
same,binding signal,[9],"12.5 upbm affinity estimate (log intensity, higher = more binding, comparable within an allelic series)"
same,binding signal,[4],"8.89 upbm affinity estimate (log intensity, higher = more binding, comparable within an allelic series)"
same,binding signal,[10],"12.6 upbm affinity estimate (log intensity, higher = more binding, comparable within an allelic series)"
same,binding signal,[11],"11.7 upbm affinity estimate (log intensity, higher = more binding, comparable within an allelic series)"
ATATAAAA,binding signal,[1],"9.79 upbm affinity estimate (log intensity, higher = more binding, comparable within an allelic series)"
same,binding signal,[2],"10.9 upbm affinity estimate (log intensity, higher = more binding, comparable within an allelic series)"
same,binding signal,[3],"11.8 upbm affinity estimate (log intensity, higher = more binding, comparable within an allelic series)"
same,binding signal,[12],"11.3 upbm affinity estimate (log intensity, higher = more binding, comparable within an allelic series)"
same,binding signal,[13],"11.7 upbm affinity estimate (log intensity, higher = more binding, comparable within an allelic series)"
same,binding signal,[4],"8.84 upbm affinity estimate (log intensity, higher = more binding, comparable within an allelic series)"
CGTCGCCC,binding signal,[1],"8.61 upbm affinity estimate (log intensity, higher = more binding, comparable within an allelic series)"
same,binding signal,[14],"6.4 upbm affinity estimate (log intensity, higher = more binding, comparable within an allelic series)"
same,binding signal,[15],"6.34 upbm affinity estimate (log intensity, higher = more binding, comparable within an allelic series)"
same,binding signal,[4],"8.42 upbm affinity estimate (log intensity, higher = more binding, comparable within an allelic series)"
same,binding signal,[16],"6.57 upbm affinity estimate (log intensity, higher = more binding, comparable within an allelic series)"
AGGGCGGC,binding signal,[1],"8.44 upbm affinity estimate (log intensity, higher = more binding, comparable within an allelic series)"
same,binding signal,[2],"9.45 upbm affinity estimate (log intensity, higher = more binding, comparable within an allelic series)"
same,binding signal,[3],"9.52 upbm affinity estimate (log intensity, higher = more binding, comparable within an allelic series)"
same,binding signal,[7],"7.1 upbm affinity estimate (log intensity, higher = more binding, comparable within an allelic series)"
same,binding signal,[13],"9.5 upbm affinity estimate (log intensity, higher = more binding, comparable within an allelic series)"
same,binding signal,[9],"6.95 upbm affinity estimate (log intensity, higher = more binding, comparable within an allelic series)"
same,binding signal,[4],"8.27 upbm affinity estimate (log intensity, higher = more binding, comparable within an allelic series)"
same,binding signal,[10],"6.98 upbm affinity estimate (log intensity, higher = more binding, comparable within an allelic series)"
CTCAGCTC,binding signal,[1],"8.44 upbm affinity estimate (log intensity, higher = more binding, comparable within an allelic series)"
same,binding signal,[4],"8.39 upbm affinity estimate (log intensity, higher = more binding, comparable within an allelic series)"
AGGCAGGC,binding signal,[1],"8.15 upbm affinity estimate (log intensity, higher = more binding, comparable within an allelic series)"
same,binding signal,[17],"9.23 upbm affinity estimate (log intensity, higher = more binding, comparable within an allelic series)"
same,binding signal,[18],"9.23 upbm affinity estimate (log intensity, higher = more binding, comparable within an allelic series)"
same,binding signal,[19],"9.37 upbm affinity estimate (log intensity, higher = more binding, comparable within an allelic series)"
same,binding signal,[20],"9.22 upbm affinity estimate (log intensity, higher = more binding, comparable within an allelic series)"
same,binding signal,[21],"9.34 upbm affinity estimate (log intensity, higher = more binding, comparable within an allelic series)"
same,binding signal,[22],"9.36 upbm affinity estimate (log intensity, higher = more binding, comparable within an allelic series)"
same,binding signal,[4],"8.3 upbm affinity estimate (log intensity, higher = more binding, comparable within an allelic series)"
